A short description of assay [1]: circadian clock period modulators, cell-based, LOPAC library, luminescence reporter (AID 2774).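 Note: values are relative to mean of DMSO wells on each plate.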 The settings on record: circadian reporter cells, at 7 µM, actives lie on both sides.
Assay [2] has as its system Hepatitis C virus NS3 helicase. The experiment in a line: HCV NS3 helicase inhibitors, primary screen, biochemical, fluorescence polarization, LOPAC1280 library (AID 687035; in the data active = inhibition above about 37%). The following applies: Purified HCV NS3 helicase, Cy5-dT15 ssDNA binding fluorescence polarization; stronger effect = higher value; concentration not given here.
Assay [3] is described as follows: Cy5 fluorescence quenching or enhancement artefacts, artefact control for HCV NS3 helicase inhibitor project, biochemical, LOPAC1280 (AID 687037). The following applies: Cy5-DNA-NS3h complex fluorescence interference counterscreen. (In general: Counterscreens check selectivity or assay interference.)
Assay [4] has as its system Aerobactin synthetase IucA (Klebsiella pneumoniae, hypervirulent). The experiment in a line: IucA enzyme inhibition, biochemical, LOPAC library, absorbance readout (AID 1346212).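 Note: 100% = no compound wells and 0% = no enzyme wells.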 The following applies: IucA enzyme assay, absorbance (OD) readout; stronger effect = lower value;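 tested at 8 µM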.
Assay [5] can be described thus: sensitizers of A549 cells to miR-34 induction, primary screen, imaging, A549 dox-inducible miR-34, nuclei and caspase counts (AID 1347080;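 active = compounds whose cell count with miR-34 switched on is under 0.7 times the count with it off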). The following applies: A549 miR-34 inducible, Hoechst nuclei count, 48 h.
The nature of assay [6]: phospholipid biosynthesis inhibitors in animal cells, primary screen, cell-based, LOPAC library, screen 4 (AID 1347384). The settings on record: phospholipid biosynthesis inhibition screen, at 10 µM.
Assay [7] is described as follows: viability rescue of complex I mutant cybrids, primary screen, cell-based, galactose medium, ATP luminescence (AID 1645843;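 active = z-score of at least 1.8 in each of two replicates, scored against plate mean and spread of sample wells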;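 note: positive z means more ATP and so rescue of galactose-driven cybrid death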). The following applies: complex I mutant cybrid cells, 72 h, stronger effect = higher value.
Assay [8] in a line: hESC survival regulators, cell-based (AID 493140).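 Note: cells exposed to compounds for four days before counting.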 The following applies: human embryonic stem cell survival screen; stronger effect = higher value.
Assay [9] in a line: inhibitors of Cryptococcus chitosan production, flow cytometry, Cibacron Brilliant Red staining (AID 1347148).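 Note: compound exposure lasted three days at 37 degrees C.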 The settings on record: Cryptococcus neoformans chitosan, stronger effect = lower value; at 10 µM unless noted. A general note: In flow cytometry, cells or beads pass a laser one at a time.
A short description of assay [10]: survival rescue of mitochondrial mutant cells in low glucose, primary screen, MELAS cybrids, Rieske KO mouse fibroblasts, CellTiter-Glo (AID 1508586;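 active = mean z-score across replicates of 1.96 or higher in either the MELAS or the Rieske mutant cell line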;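 note: z relative to plate mean and SD of compound and empty wells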). (In general: Cellular ATP, detected with luciferase, serves as a proxy for viable cell number.)
Where [11] appears, read: measured here: relative caspase fold change +Dox/-Dox.
Where [12] appears, read: measured here: total cells with miR-34 induction, stronger effect = lower value.
Setting [13] is: measured here: total cells without miR-34 induction.

Molecules are shown by their SMILES. “And” between values parts separate entries of the source, which are not always exact repeats. Equal values may be shown once. The source made the active and inactive calls. Unless noted, the rule behind the calls is not given here.

The source of these data is PubChem BioAssay.

Broadly, the inhibition is the relative decrease from the control value, in per cent. As a reminder, the remaining activity is the signal under treatment as a percentage of the control signal. With `NC1CCc2cc(O)c(O)cc2C1` (stereo not given), the period change in [1] is 0.115 h (inactive). For the same molecule, in [2], the inhibition is -1% (inactive). Further, the fluorescence ratio (interference) in assay [3] was 1 (inactive). Besides, the remaining activity in assay [4] is 106% (inactive). Besides, the fold change was 0.979 (inactive) and 0.806 (inactive) in assay [5] (stronger effect = lower value); 1.51 and 1.21 in [5] (setting [11]). For the same molecule, the cell count was 9700 and 3720 in assay [5] (setting [12]); 9900 and 4610 in assay [5] (setting [13]). For the same molecule, the molecule was called inactive in assay [6]. In assay [7], the z-score was -0.895 (inactive).
On to `CCCN(CCC)[C@@H]1CCc2ccc(O)cc2C1`, for which, in [1], the period change was 0.12 h (inactive). The inhibition in [2] is 0% (inactive). In assay [3], the fluorescence ratio (interference) is 1.1 (inactive). For the same molecule, in [4], the remaining activity is 125% (inactive). The fold change in assay [5] (stronger effect = lower value) was 0.992 (inactive); in [5] (setting [11]), 1.38. The cell count in assay [5] (setting [12]) turned out to be 9820; in assay [5] (setting [13]), 9900. For the same molecule, in [6], the molecule was classed as inactive. Also, in [7], the z-score was -0.195 (inactive).
On to `CC1=C(C)C(=O)C(CCCCC#CCCCC#CCO)=C(C)C1=O`, for which, in assay [4], the remaining activity is 118% (inactive).
In the case of `Clc1ccc(N2CC3CCC(C2)N3)nn1`, the period change in assay [1] is -0.11 h (inactive). Also, the inhibition in assay [2] was -5% (inactive). Besides, the fluorescence ratio (interference) in assay [3] was 1 (inactive). For the same molecule, the remaining activity in assay [4] is 90.4% (inactive). The fold change was 1 (inactive) in [5] (stronger effect = lower value) and 1.13 in [5] (setting [11]). For the same molecule, the cell count in [5] (setting [12]) and in [5] (setting [13]) was 10400 in each case. The molecule was called inactive in assay [6]. Moreover, the z-score in [7] is -0.28 (inactive).
On to `CO[C@H]1CC=C2CCN3CCC4=C(CC(=O)OC4)[C@]23C1`, for which the period change in assay [1] was 0.065 h (inactive). In addition, the inhibition in assay [2] is -3% (inactive). In addition, the fluorescence ratio (interference) in assay [3] was 1 (inactive). In addition, the remaining activity in [4] is 103% (inactive). For the same molecule, the fold change was 0.939 (inactive) in [5] (stronger effect = lower value, cell number ratio, induced over uninduced) and 1.26 in assay [5] (setting [11]). For the same molecule, the cell count in assay [5] (setting [12]) came out at 9420; in assay [5] (setting [13]) it was 10000. The molecule was classed as inactive in [6]. Also, in assay [7], the z-score is 0.375 (inactive).
In the case of `Nc1ccc(CCN2CCN(c3cccc(C(F)(F)F)c3)CC2)cc1`, the period change in assay [1] was 0.14 h (inactive). Besides, the inhibition in [2] is -3% (inactive). Also, in assay [3], the fluorescence ratio (interference) was 0.9 (inactive). In addition, in assay [4], the remaining activity is 102% (inactive). Moreover, the fold change in assay [5] (stronger effect = lower value) is 0.992 (inactive); in assay [5] (setting [11]), 0.858. For the same molecule, the cell count in assay [5] (setting [12]) worked out at 8520; in [5] (setting [13]), 8580. Further, the outcome in assay [6] was inactive. Besides, the z-score in assay [7] was -0.665 (inactive).
For the molecule `CC(C)(C)c1cc(C=C(C#N)C#N)cc(C(C)(C)C)c1O`, the period change in [1] is 1.05 h (inactive). For the same molecule, the survival in assay [8] is 76 (inactive). For the same molecule, the inhibition in assay [2] is 0% (inactive). In addition, the fluorescence ratio (interference) in assay [3] is 1 (inactive). The remaining activity in [4] was 101% (inactive). In addition, the fold change in assay [5] (stronger effect = lower value) was 1.14 (inactive) and 1.05 (inactive) and 0.984 (inactive); in [5] (setting [11]), 0.636 and 2.12 and 0.899. Besides, the cell count in [5] (setting [12]) is 1430 and 1570 and 1940; in [5] (setting [13]), 1250 and 1490 and 1970. The fold fluorescence in [9] is 9.17 [at 177.1 µM] (inactive). Also, the molecule was classed as active in assay [6]. Further, the z-score in assay [10] (MELAS cybrid survival, CellTiter-Glo 48 h, stronger effect = higher value) is 0.224 (inactive); in assay [10] (Rieske KO mouse fibroblast survival, CellTiter-Glo 72 h), -0.362; in [7] it was -1.27 (inactive).
